Rows were chosen to be rich in hits. Some 2% of all compounds tested hit in one or more screens of this group.
KDM4E inh – JMJD2E (human) inhibition; Potency, µM (series often up to 57.1 µM), most hits filed as inhibitors; B2RXH2; 230,000 tested, 1.6% active; JMJD2E catalytic domain, FDH-coupled NADH fluorescence (FDH is formaldehyde dehydrogenase); further: nearly all actives have a fitted effect of over 50% in size
HTT ATP protect – cytoprotection in Huntington HTT-Q103 PC12 cell model. AID 1471. Potency, µM (top dose mostly 56.4 µM), hits mostly activators. PC12 HTT-Q103 induced, cytoprotection, ATP luminescence, 40 h. 230,000 tested, 0.14% active; further: nearly all actives have a fitted effect of over 45% in size
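ATP quantification (ATPlite) reports survival of PC12 cells in which tebufenozide, 100 nM final, switches on Htt exon 1 with 103 glutamines linked to GFP; compounds are titrated.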
TexasRed fluor – Texas Red fluorescence interference in TRb-SRC2 counter-screen; TRb/SRC2 Texas Red total fluorescence interference; Potency, µM (top dose mostly 106 µM); 280,000 tested, 0.29% active; AID 1479; active means well fitted curve in either direction with a large enough effect; inconclusive means small, poorly fitted or top-dose-only effect
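Flags fluorescent or light-absorbing compounds by total fluorescence, S + 2P, at 555 nm excitation and 632 nm emission. Mixture: 20 nM Texas Red SRC2 peptide, 0.6 uM human TRb LBD, 1 uM T3, 5% DMSO; compound exposure 5 h at ambient temperature.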
HTT aggregate – inhibitors of mutant huntingtin aggregate formation in PC12 cells; Potency, µM (top dose mostly 46.1 µM), hits mostly inhibitors; AID 1688; PC12 HttQ103-GFP aggregates, Acumen cytometry, 40 h; 220,000 tested, 1.1% active; further: nearly all actives have a fitted effect of over 60% in size
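Using laser scanning cytometry, GFP-positive aggregates were counted after lysis of PC12 cells induced with 100 nM tebufenozide to express HTT exon 1 Q103–GFP. Compounds were tested in titration.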
Coupling enz – inhibits coupling enzyme system, counter-screen for aldolase hits; activity change, negative = inhibition, % at 58.2 µM, hits read low; AID 2472; 290,000 tested, 0.67% active; coupling enzyme system counterscreen, AmpLite Red fluorescence; in the data active means activity change below about -30%
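Counterscreen lacking aldolase: glyceraldehyde-3-phosphate coupling-enzyme reagent preincubated 10 min at RT with compound (at 57.5 uM final), then substrate/coupling system with AmpLite Red added; fluorescence read at 525/598 nm after 20 min RT.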
TRb SRC2 PPI – disrupts binding of human TR beta to SRC2 | TRbeta-SRC2 peptide binding, fluorescence polarization; receptor liganded with 1 µM T3 | AID 1469 | P10828 | Potency, µM (top dose mostly 106 µM), hits mostly inhibitors | 280,000 tested, 0.065% active; further: nearly all actives have a fitted effect of over 50% in size
Target sequence (P10828 whole entry, looked up): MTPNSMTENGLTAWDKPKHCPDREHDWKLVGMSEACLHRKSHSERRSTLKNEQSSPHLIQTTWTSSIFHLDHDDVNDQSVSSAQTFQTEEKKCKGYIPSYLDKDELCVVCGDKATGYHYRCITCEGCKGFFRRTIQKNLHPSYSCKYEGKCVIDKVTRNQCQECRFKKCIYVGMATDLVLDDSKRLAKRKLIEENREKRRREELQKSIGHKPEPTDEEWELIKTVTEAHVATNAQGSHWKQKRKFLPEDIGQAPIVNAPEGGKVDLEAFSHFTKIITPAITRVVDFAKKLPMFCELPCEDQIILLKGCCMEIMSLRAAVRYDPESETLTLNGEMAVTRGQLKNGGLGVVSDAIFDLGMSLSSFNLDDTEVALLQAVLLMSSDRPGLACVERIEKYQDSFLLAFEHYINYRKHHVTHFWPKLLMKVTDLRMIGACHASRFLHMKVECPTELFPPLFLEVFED
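Decrease in fluorescence polarization of 20 nM Texas Red SRC2 coactivator peptide flagged inhibition of its binding to 0.6 uM TRb LBD; 1 uM T3 included, incubation 5 hr, ex 555/em 632 nm.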
A number is an active result; - = inactive; ? = inconclusive; . = no result given; ! = a repeat was not active; [ ] = dose if it differs, or a comment. Unless noted, the call rests on the fitted dose curve; in most records, active means well fitted curve in the direction sought with a large enough effect; inconclusive means small, poorly fitted or top-dose-only effect, or another doubt; inactive means no such curve, though single readings can be large; an effect the other way counts as inactive or inconclusive.

SMILES	KDM4E inh	HTT ATP protect	TexasRed fluor	HTT aggregate	Coupling enz	TRb SRC2 PPI
CCOC(=O)CN=C1CC(C)(C)CC2=C1Sc1ncnc(N(C)C)c1N2	?	-	-	-	-47	-
O=C(Cn1cnc([N+](=O)[O-])n1)N/N=C/c1ccccc1O	25µM	-	-	8.9µM	-	-
O=C(Nc1ccc(OCC(F)(F)C(F)F)c(C(F)(F)F)c1)c1ccccc1O	?	-[10 µM]	-	5µM	-	-
c1cn(-c2ncnc3ccc(-c4ccoc4)cc23)cn1	.	2.51µM	.	.	-	.
COC(=O)NC(c1cccs1)C(C(C)=O)C(=O)OC (centres undefined)	.	?	-[11.2 µM]	.	-	-[11.2 µM]
O=[N+]([O-])C(CO)(CO)CO	.	.	-	.	.	-
Cc1ccc(-n2sc3ccccc3c2=O)cc1S(=O)(=O)N1CCCCC1	11µM	-[10 µM]	-	?	-	-
CCOc1ccc(CCNC(=O)C2CCN(c3ncnc4c3nc3n4CCCCC3)CC2)cc1	.	.	22.4µM[quencher]	.	.	-
COc1ccc(Cl)cc1NC(=O)c1nn(C)c2c1CS(=O)(=O)c1ccccc1-2	.	.	-	.	.	-
CCCCC(=O)NC(c1ccccc1Cl)c1ccc2cccnc2c1O (centres undefined)	.	.	.	.	-	.
O=C1C=C(N(CCO)Cc2ccccc2)c2ccccc2C1=O	-	-	-	8.9µM	-75	?
CC(=O)c1ccc(N(C)C)c2c(N(C)C)cccc12	-	-	-	-	-55	-
OCCC1CN(Cc2c(O)ccc3ccccc23)CCN1CCc1ccccc1 (centres undefined)	?	-[10 µM]	-	-[9.22 µM]	-37.6	-
CC(C)(C)N=C1C([N+](=O)[O-])=CC=C2C1=NC1(CCCCC1)N2O	-	-[10 µM]	-	-	-46	-
Cc1ccc(OCC(=O)Nc2ccc(N3CCN(C(=O)c4ccc(C)cc4)CC3)cc2)cc1	-	-[10 µM]	-	-[9.22 µM]	-	-
CCOc1ccc2c(ccc(/C=C\c3cc(C)c4cccnc4c3O)[n+]2C)c1	.	-[10 µM]	.	.	.	.
COc1cccc(OC)c1-c1cc(C(=O)NC2(C(=O)O)C3CC4CC(C3)CC2C4)nn1-c1ccc(C(=O)N(C)CCCN(C)C)cc1C(C)C (centres undefined)	.	.	-	.	-	-
CC(C)(C)c1ccc(S(=O)(=O)/C=C/C#N)cc1	-	.	-	.	.	-
c1ccc(-n2nnnc2CN2CCOCC2)cc1	-	-[10 µM]	1585µM[quencher]	-	-	-
CC1(OC(=O)c2ccc(Cl)nc2)C(=O)C=C2C=C(C3CC3)OC=C2C1=O (centres undefined)	-	-	-	.	-	-
Cc1nnc(C)c2c(C)n(Cc3ccc4c(c3)OCO4)c(C)c12	22µM	-[10 µM]	-	-	-	-
CCOC(=O)c1[nH]c(C)c(CCC(=O)NC(C)c2ccccc2)c1C (centres undefined)	.	.	-	.	.	-
Cc1ccc(Cl)cc1NC(=S)NCCCSC1CCCCC1	-	-	-	22µM	-	-
Cc1cc(NC(=O)CSCC(=O)N(c2ccc(F)cc2)C(C(=O)NC2CCCCC2)c2ccc(O)c(O)c2)no1 (centres undefined)	-	-[10 µM]	-	-	-	-
C=CCOc1nc(OCC=C)nc(OCC=C)n1	.	.	-	.	.	-
SMILES	KDM4E inh	HTT ATP protect	TexasRed fluor	HTT aggregate	Coupling enz	TRb SRC2 PPI
O=C1c2c(O)cc(O)cc2OC(c2ccc(O)c(O)c2)C1O (centres undefined)	8.91µM	-[1.9 µM]	-	.	-	-
O=C(C1CCCCC1)N(Cc1cccnc1)c1nc2c(F)cc(F)cc2s1	.	.	-	.	.	-
N[C@H](CS)C(=O)O	.	-	-	.	.	-
COc1ccc2c([N+](=O)[O-])c(Cl)[nH]c2c1	15.8µM	-	-	-	-32.0	-
CS(=O)(=O)c1ccc(S(=O)CC(=O)Oc2ccc(Cl)cc2)c([N+](=O)[O-])c1 (centres undefined)	3.2µM	?	-	-	-	-
O=C(CN1CCN(Cc2ccccc2F)C1=O)NCc1ccco1	-	-	-	0.13µM	-	-
CNc1cccccc1=S	25.1µM	-	-	-	-	-
Cc1ccc(CNc2ncnc3c2nc2n3CCCC2)cc1	.	.	-	.	.	-
O=C(N/N=C/c1ccc(OCc2ccccc2)cc1)c1cc[n+](Cc2ccccc2)cc1	32µM	-[10 µM]	-	-	-	-
COc1ccc(C(=O)Nc2ccc(NC(=O)c3ccco3)cc2)cc1	.	.	.	.	-	.
COC(=O)CCCC1=CC2=CC(=O)C(C)(OC(=O)c3cccs3)C(=O)C2=CN1CCN1CCOCC1 (centres undefined)	-[11.4 µM]	-[10 µM]	-[11.2 µM]	-[9.22 µM]	-38.4!	-[11.2 µM]
CCN(CC)S(=O)(=O)c1cccc(C(=O)N/N=C/c2ccc(O)c(O)c2O)c1	7.9µM	-[0.074 µM]	-	-	-41	-
Cc1ccc(C)c(NC(=O)c2ccccc2O)c1	-	-[0.074 µM]	-	-[9.22 µM]	-	-
CCN(CC)C(=O)c1ccccc1NC(=O)c1cccc(S(=O)(=O)N(CC)CC)c1	-	.	-	-	-	-
CC1Cc2ccccc2N1c1ncnc2nc[nH]c12 (centres undefined)	-	-	-	11µM	-	-
Cc1cc(C)n2nc(SCC(=O)N/N=C/c3cccc(Br)c3)nc2n1	-	-	-	-	-32.0	-
CCOC(=O)/C(=C/c1ccc(OC(=O)c2ccccc2)cc1)C(C)=O	7.9µM	.	-	-	-	-
O=C(NCc1ccco1)c1ccccc1NS(=O)(=O)c1ccc(Cl)s1	-	-	-	18µM	-	-
COc1cc([N+](=O)[O-])cc(/C=N/NC(=O)c2cccnc2)c1O	8.9µM	-[10 µM]	-	-[9.22 µM]	-	-
COCCNC(=O)CSc1nc2cc3c(cc2c(=O)n1CCCCCC(=O)NCCc1ccc(OC)c(OC)c1)OCO3	.	.	-	.	.	-
O=C(c1cc2nc(-c3ccc(F)cc3)cc(C(F)(F)F)n2n1)N1CCCCC1c1cccnc1 (centres undefined)	?	-	-	8.91µM	-	-
COC(=O)CCCC1=CC2=CC(=O)C(C)(OC(=O)c3cccs3)C(=O)C2=CO1 (centres undefined)	-	-	-	.	-	-
CCc1ccccc1Nc1ncnc2c1cnn2-c1ccc(Cl)cc1	.	.	-	.	.	-
Cc1ccc(/C=C/C(=O)c2ccccc(=O)c2O)c(C)c1	28µM	.	-	?	-	-
O=C(Nc1ccc(F)cc1)C(=O)C1C(=O)Nc2ccccc21 (centres undefined)	-	-[10 µM]	-	-[9.22 µM]	-	-

Source: PubChem BioAssay (National Center for Advancing Translational Sciences (NCATS))
